Only some compounds are listed: those with a hit (about 0.28% of all), similar ones and a draw of the others.
hcGAS inh – Primary biochemical luminescence assay for human cyclic GMP-AMP synthase inhibitors. recombinant h-cGAS, ATP depletion, Kinase-Glo luminescence. AID 1259398, 2018. inhibition, % at 12.5 µM. Q8N884. 0.081% of 290,000 active;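 also: 0% = vehicle reaction and 100% = reaction without DNA for no activity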
NPYLR7 ag – agonists of mosquito NPYLR7 receptor, primary screen, cell-based, Aedes aegypti, calcium fluorescence, mosquito biting behavior | Aedes aegypti neuropeptide Y-like receptor 7 (NPYLR7) | HEK293T NPYLR7/Galpha15, GCaMP6s calcium fluorescence | activation, % at 10 µM | 0.15% of 270,000 active | AID 1259423, 2018; in the data active = activation above about 40%;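 also: 0% = vehicle and 100% = reference agonist at the receptor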
mcGAS lum – cyclic GMP-AMP synthase inhibitors, mouse, primary biochemical chemiluminescence; Q8C6L5; recombinant cGAS, Kinase-Glo ATP depletion luminescence; inhibition, % at 12.5 µM; 0.15% of 160,000 active;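 also: 0% = negative control wells and 100% = reference inhibitor with no enzyme activity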
Starred values were filed as active, the others as inactive; . = not tested or not shown. Rule as the data show it, unless noted: active = inhibition above about 40%; inactive = the rest.

SMILES | hcGAS inh | NPYLR7 ag | mcGAS lum
CN1CCN2CCN(c3ncc(C(F)(F)F)cc3Cl)CC2C1 (stereo not drawn) | -3 | -4 | .
CC(=O)O.CC(=O)O.[Cd] | 74* | -9 | .
O=C1OC2(c3cc(Br)c(O)cc3Oc3c2cc(Br)c(O)[c]3[Hg])c2ccccc21 (stereo not drawn) | 0 | 98* | 30
COC(=O)C1=C(C(=O)OC)N2C(=O)c3ccccc3C1N2c1ccccc1 (stereo not drawn) | -7 | 3 | .
CNC(=O)Oc1cccc2c1OC(C)(C)C2 | -4 | -5 | .
Oc1c(Cl)c(Cl)c(Cl)c(Cl)c1Cl | 70* | 6 | .
N#CC1C(=N)Oc2c(c(=O)oc3ccccc23)C1c1ccc([N+](=O)[O-])o1 (stereo not drawn) | -7 | -12 | 59*
NC(=O)c1ccccc1NC(=O)c1cccn(Cc2ccc(Cl)cc2)c1=O | -5 | 11 | .
CC(C)NC(=O)c1cn(Cc2ccccc2)cc(C(=O)N2CCCC(c3ccccc3)CC2)c1=O (stereo not drawn) | -11 | 10 | .
O=[N+]([O-])c1ccc(O)c(Cl)c1 | 2 | 6 | .
Cc1ccc(N2C(=O)NC(=O)/C(=C/c3cn(C)c4ccccc34)C2=O)cc1 | -3 | 2 | -1
CC(=O)Nc1ccc(CN2CCCC(C(=O)c3cccc(Cl)c3)C2)cc1 (stereo not drawn) | -10 | 21 | .
CCOC(C)c1nc(CC(=O)N2CC(C)C(N(C)C)C2)cs1 (stereo not drawn) | -12 | -1 | .
CCn1nc(-c2cccs2)nc2c(=O)n(C)c(=O)nc1-2 | 17 | 12 | 59*
O=[N+]([O-])c1cc(Cl)ccc1Cl | 0 | 9 | -2
CN(C)c1ncc(CN2CCC3(CCNCC3)C2)cn1 | -3 | 11 | .
CN1C2CCC1CC(C(=O)OC(CO)c1ccccc1)C2 (stereo not drawn) | 0 | 2 | -5
CC(=O)N1CN(C(C)=O)CN(C(C)=O)C1 | -1 | -5 | .
O=C1NC(=O)C2=Cc3ccc(O)cc3OC2(O)N1 (stereo not drawn) | -1 | 193* | -3
CC1=NCCc2c1[nH]c1cc(O)ccc21 | -2 | 65* | -1
Nc1nc(N2CCNCC2)cc(=O)[nH]1 | -3 | -10 | .
O=c1c2ccccc2nc(CCl)n1-c1ccc(F)cc1 | 0 | -2 | 48*
O=C1NC(=O)N(Cc2ccccc2)C(=O)C1=Cc1ccco1 | -5 | -6 | .
CCc1cnc(N2CCC3(CCCNC3)C2)nc1 (stereo not drawn) | -6 | . | .
COc1cc(C=C2C(=O)N(C)C(=O)N(C)C2=O)cc(Br)c1O | 1 | -11 | 6
Cc1ccc(/C=C2\C(=O)NC(=O)N(c3ccc(Cl)cc3)C2=O)o1 | 2 | 13 | 0
O=C1NC(=O)N(c2ccc(Cl)cc2)C(=O)/C1=C/c1ccc([N+](=O)[O-])o1 | 32 | 3 | 47*
O=[N+]([O-])c1c(Cl)ccc2c1no[n+]2[O-] | 61* | 2 | 93*
C#C[C@H]1CN2CC[C@H]1C[C@@H]2CNC(=S)Nc1ccc(F)cc1 | 1 | -5 | -3
CC(=O)[C@H]1CC[C@H]2[C@@H]3CC[C@H]4C[C@](C)(O)CC[C@]4(C)[C@H]3CC[C@]12C | -3 | 1 | -5
